From PubChem BioAssay (NCATS)
Records with an inconclusive call do not appear. Active and inactive are the calls of the source. Unless noted, calls follow the shape of the dose curve; as a rule, active = well fitted curve in the direction sought with a large enough effect; inconclusive = small, poorly fitted or top-dose-only effect, or another doubt; inactive = no such curve, though single readings can be large; an effect the other way counts as inactive or inconclusive.

How the values were obtained:
[1] = target: Lysosomal acid glucosylceramidase (Homo sapiens) (UniProt P04062); experiment: Glucocerebrosidase-p2 (AID 348; in the data active = potency below about 10 µM; also: potency is read from the fitted curve at half-maximal effect); conditions: purified GBA, blue fluorogenic substrate, 40 min
Outline: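 Normal human glucocerebrosidase (0.2 nM) with blue fluorogenic substrate (80 uM final) in citrate/phosphate pH 5.9 with 10mM sodium taurocholate, 0.01% tween-20; 40 min RT, NaOH/glycine stop; fluorescence Ex 365/Em 440; AC50 from a titration from 0.6 nM upwards.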

[2] = target: Cytochrome P450 1A2 (Homo sapiens) (UniProt P05177); experiment: p450-cyp1a2 (AID 410; calls by dose curve; also: potency is read from the fitted curve at half-maximal effect)
Outline: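 Read-out is luminescence from luciferin produced by CYP1A2 demethylation of Luciferin-ME (100uM, at Km). Detection reagent stopped the 60 min NADPH-dependent reaction; signals were normalized to 57 uM furafylline.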

[3] = NFAT Signaling Pathway (AID 444; active = well fitted curve in either direction with a large enough effect, not every such curve was filed as active;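 also: carbachol stimulus at about its EC50 of 1 µM final; % is scaled to controls: 0 for no effect and ±100 for the full control effect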); conditions: Jurkat NFAT-bla M1, carbachol, beta-lactamase ratio, 5 h; at 7.69 µM (top of the series) unless noted
Outline: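 Read-out: CCF4 FRET ratio (460 nm/530 nm) after 1 h RT dye loading, used for %activity and AC50 from titration series. Cells: Jurkat NFAT-β-lactamase/M1 line, treated with compound plus 1 uM carbachol for 5 h, 37 °C.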

[4] = Stat Signaling Pathway (AID 446; active = well fitted curve in either direction with a large enough effect, not every such curve was filed as active;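 also: ME-180 cervical cancer cells given 40 pM IL-6 alongside compound; SIE-controlled beta-lactamase reporter measured as 460/530 nm FRET emission ratio; % is scaled to controls: 0 for no effect and ±100 for the full control effect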); conditions: ME-180 SIE beta-lactamase reporter, IL-6 stimulated, 5 h; at 7.69 µM (top of the series) unless noted
Outline: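 FRET read-out (405 nm excitation, 460/530 nm emission) of a beta-lactamase reporter under a STAT-inducible element in ME-180 cervical carcinoma cells. Cells with compound receive 40 pM IL-6 for 5 h. Values are normalised to AC90 stimulation and AC90 JAK-inhibitor controls.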

[5] = target: Glucocorticoid receptor (Homo sapiens) (UniProt P04150); experiment: GR-GFP Redistribution (AID 450;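 active = compounds whose dose series gives a full or clear partial fitted curve of increased nuclear translocation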; also: potency is read from the fitted curve at half-maximal effect); conditions: U2OS GR-GFP nuclear translocation, laser cytometry, 2 h
[6] = target: Glucocorticoid receptor (Homo sapiens) (UniProt P04150); experiment: GR-EFC Redistribution (AID 451; calls by dose curve; also: potency is read from the fitted curve at half-maximal effect); conditions: CHO-K1 GR-EFC translocation, beta-gal luminescence, 2 h
Outline: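 Translocation of GR-ED fusion to nuclear EA restores b-gal, read by luminescence after 1 h room-temperature detection. Engineered CHO-K1 biosensor cells, 1,000/well, exposed 2 h at 37 C to titrations up to 46 uM final.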

[7] = target: Mitogen-activated protein kinase 10 (Mus musculus) (UniProt Q61831); experiment: JNK3 AlphaScreen Assay (AID 530; active = well fitted curve in either direction with a large enough effect, not every such curve was filed as active;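 also: kinase came from lysate of stimulated human HepG2 cells; signal reports phosphorylation of biotinylated GST-cJun 1-79 at Ser73 with 10 µM ATP; % is scaled to controls: 0 for no effect and ±100 for the full control effect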)
Outline: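 Kinase buffer: 20 mM Tris-HCl pH 7.6, 10 mM MgCl2, 1 mM DTT, 0.1 mM Na3VO4, 0.01% Tween-20; ATP 10 uM. Substrate biotin-GST-cJun(1-79), enzyme from activated HepG2 lysates. Detection by Ser73 phospho-antibody AlphaScreen.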

[8] = target: 3',5'-cyclic-AMP phosphodiesterase 4B (Homo sapiens) (UniProt Q07343); experiment: qHTS Assay for Inhibitors of PDE-IV (AID 607; active = well fitted activation curve with a large enough effect in the main read-out, with a control signal flat, not every such curve was filed as active; also: % of control where 0% means no effect)
Outline: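 Cell-based read-out of cAMP via a modified cyclic nucleotide-gated channel and membrane potential dye (535/590 nm) in HEK293 cells expressing PDE4 endogenously. Compounds tested up to 22.9 uM final; 100 uM RO 20-1724 reference.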

[9] = target: Cytochrome P450 3A4 (Homo sapiens) (UniProt P08684); experiment: qHTS Assay for Activators of Cytochrome P450 3A4 (AID 885); also: nearly all actives have a fitted effect of over 65% in size
Outline: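 Luminescent readout of luciferin formed from 25 uM Luciferin-PPXE (KM level) by 20 nM CYP3A4 in 200 mM KPO4, with 60 min NADPH-driven reaction at room temperature after 10 min compound exposure. Ketoconazole (57 uM) defined 100% inhibition.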

[10] = qHTS Assay for Lipid Storage Modulators (AID 1519; calls by dose curve); conditions: Drosophila S3 cells, BODIPY lipid droplet/cell ratio, laser cytometry, cells loaded with oleic acid; for activity change, negative = inhibition: at 57.5 µM (top of the series)
Outline: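 Cells seeded at 5,000 per well were treated with compounds over a concentration series and loaded with oleic acid (400 uM, as added). Lipid droplet fluorescence (488 nm excitation, 500-530 nm channel) was read by laser-scanning cytometry and normalized to 20 uM Triacsin C.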

[11] = target: Dual specificity protein kinase CLK4 (Homo sapiens) (UniProt Q9HAZ1); experiment: qHTS Assay for Inhibitors of CDC-like Kinase 4 (Kinase-Glo Assay) (AID 1770); also: nearly all actives have a fitted effect of over 65% in size; also: potency is read from the fitted curve at half-maximal effect
Outline: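 Recombinant human Clk4 (25 nM) phosphorylated RS repeat peptide (100 uM) with 1 uM ATP in Tris pH 7.5/MgCl2/EGTA/DTT/Triton buffer for 4.5 h at room temperature. Residual ATP was quantified by Kinase-Glo luciferase luminescence.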

[12] = target: Dual specificity protein kinase CLK4 (Homo sapiens) (UniProt Q9HAZ1); experiment: qHTS Assay for Inhibitors of CDC-like Kinase 4 (ADP-Glo Assay) (AID 1771); also: nearly all actives have a fitted effect of over 70% in size; also: potency is read from the fitted curve at half-maximal effect
Outline: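 In this ADP-Glo format, 1 uM ATP and 100 uM RS peptide served as substrates for 25 nM Clk4 in Mg2+/EGTA/DTT/Triton buffer; reactions ran 1 hr at room temperature before luminescent ADP quantification.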

[13] = target: Dual specificity protein kinase CLK4 (Homo sapiens) (UniProt Q9HAZ1); experiment: qHTS Assay for Inhibitors of CDC-like Kinase 4 (ADP-FP Assay) (AID 1795); also: nearly all actives have a fitted effect of over 60% in size; also: potency is read from the fitted curve at half-maximal effect
Outline: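 Recombinant human Clk4 (6.25 nM) phosphorylated RS repeat peptide (100 uM) with 1 uM ATP in Tris pH 7.5/MgCl2/EGTA/DTT/Triton buffer for one hour. ADP was quantified by Transcreener competitive fluorescence polarization against an ADP calibration curve.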

[14] = Counterscreen qHTS for small molecule stabilizers of the endoplasmic reticulum resident proteome: GLuc-NoTag assay (AID 1508627); also: potency is read from the fitted curve at half-maximal effect;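 as to activity change, negative = inhibition: SH-SY5Y cells given compound then 100 nM thapsigargin to empty ER calcium; 0% = thapsigargin alone and -100% = DMSO vehicle control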
Outline: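 Counterscreen line: SH-SY5Y-GLuc-NoTag cells, treated with compound 19 hr before a 4 hr, 100 nM thapsigargin calcium depletion. Secreted Gaussia luciferase in the medium was measured by luminescence after coelenterazine was added (0.07x final), with cells unlysed.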

[15] = Confirmatory qHTS for small molecule stabilizers of the endoplasmic reticulum resident proteome: Secreted ER Calcium Modulated Protein (SERCaMP) assay (AID 1508628); also: nearly all actives have a fitted effect of over 40% in size; also: potency is read from the fitted curve at half-maximal effect
Outline: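 GLuc-SERCaMP-expressing SH-SY5Y cells, pretreated 16 h with compound, are challenged with thapsigargin to empty ER calcium stores; after 4 h, coelenterazine is added directly to the medium and luminescence is imaged.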

[16] = Cell Viability qHTS for small molecule stabilizers of the endoplasmic reticulum resident proteome (AID 1508629); conditions: cell viability counter-screen, 100 nM thapsigargin for final 4 h;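 also: compound exposure about 46 h in total before the viability read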; also: potency is read from the fitted curve at half-maximal effect
[17] = target: Ubiquitin carboxyl-terminal hydrolase 1 (Homo sapiens) (UniProt O94782); experiment: Inhibitors of USP1/UAF1: Pilot qHTS (AID 504865);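 also: rhodamine fluorescence freed from ubiquitin-rhodamine substrate followed over time; top concentration of the series differs between compounds; % is scaled to controls: 0 for no effect and ±100 for the full control effect; nearly all actives have a fitted effect of over 35% in size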
Outline: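 USP1/UAF1 complex (1nM) preincubated with compound 15 min at room temperature, then Ub-Rho substrate (150nM final) added. Fluorescence read kinetically at 480/540 nm, 6 reads every 60 seconds. Buffer: 50mM HEPES pH 7.8, 0.5mM EDTA, 0.1 mg/ml BSA, 1mM TCEP, 0.01% Tween-20.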

[18] = AP1 Signaling Pathway (AID 357; active = well fitted curve in either direction with a large enough effect, not every such curve was filed as active;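 also: ME-180 reporter cells stimulated with EGF at its EC50 level; % is scaled to controls: 0 for no effect and ±100 for the full control effect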); conditions: ME-180 AP-1-bla reporter, EGF-induced, beta-lactamase ratio, 5 h; at 7.69 µM (top of the series) unless noted
Outline: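 Titration-series screen for positive or negative modulators of EC50 EGF-induced signaling in ME-180 cells carrying an AP-1-driven beta-lactamase reporter. After 5 hours at 37 degrees Celsius, CCF4 460nm/530nm emission ratio gave %Activity; AC50 values derived.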

[19] = Confirmation and Secondary Assay for Modulators of Hemoglobin Beta Chain Splicing at IVS2 654 locus (AID 910);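 also: HeLa cells stably carrying EGFP split by mutant beta-globin IVS2-654 intron; per-well total GFP intensity by laser scanning cytometry after 2-day treatment; % of control where 0% means no effect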
Outline: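 Readout: per-well total peak green fluorescence (488 nm ex, 500–520 nm em) from objects 5–250 µm, reflecting correct splicing of an EGFP-654 reporter. Compounds were applied for 2 days at 37 °C to overnight-plated HeLa EGFP-654 cells; controls were DMSO and 500 nM IVS2-654 PNA.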

[20] = qHTS Assay for Identification of Small Molecule Agonists for Hypoxia Response Element Signaling Pathway (AID 914; active = well fitted activation curve with a large enough effect in the signal ratio, with a control signal flat, not every such curve was filed as active; the % refers to the signal ratio; also: potency is read from the fitted curve at half-maximal effect); conditions: ME-180 (cervical carcinoma) HRE-bla reporter, beta-lactamase ratio, CoCl2, 17 h; activation: stronger effect = higher value
Outline: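 Read-out: CCF4 FRET ratio of 460nm to 530nm emission (excitation 405nm) after 2.5 hours at room temperature, taken from HRE-bla ME-180 cells that had been exposed to compound and EC50 CoCl2 for 17 hours.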

[21] = measured here: cell count channel max response
[22] = measured here: lipid channel max response

Chain of Lysosomal acid glucosylceramidase (Homo sapiens) (P04062 whole entry, looked up): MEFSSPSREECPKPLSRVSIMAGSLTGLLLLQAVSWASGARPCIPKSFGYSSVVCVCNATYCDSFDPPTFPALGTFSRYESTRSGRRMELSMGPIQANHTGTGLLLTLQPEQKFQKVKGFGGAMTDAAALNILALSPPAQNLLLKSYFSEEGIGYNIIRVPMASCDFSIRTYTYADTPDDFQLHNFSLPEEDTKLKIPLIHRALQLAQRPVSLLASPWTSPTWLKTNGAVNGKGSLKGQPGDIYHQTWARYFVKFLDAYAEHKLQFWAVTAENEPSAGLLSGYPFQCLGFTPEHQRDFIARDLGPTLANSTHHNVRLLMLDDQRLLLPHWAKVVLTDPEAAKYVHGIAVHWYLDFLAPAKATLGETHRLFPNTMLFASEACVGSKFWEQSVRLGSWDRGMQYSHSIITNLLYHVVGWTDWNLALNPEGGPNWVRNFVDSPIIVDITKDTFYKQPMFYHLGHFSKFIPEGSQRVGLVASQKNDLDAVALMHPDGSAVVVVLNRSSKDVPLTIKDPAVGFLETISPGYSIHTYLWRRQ
Chain of Dual specificity protein kinase CLK4 (Homo sapiens) (Q9HAZ1 whole entry, looked up): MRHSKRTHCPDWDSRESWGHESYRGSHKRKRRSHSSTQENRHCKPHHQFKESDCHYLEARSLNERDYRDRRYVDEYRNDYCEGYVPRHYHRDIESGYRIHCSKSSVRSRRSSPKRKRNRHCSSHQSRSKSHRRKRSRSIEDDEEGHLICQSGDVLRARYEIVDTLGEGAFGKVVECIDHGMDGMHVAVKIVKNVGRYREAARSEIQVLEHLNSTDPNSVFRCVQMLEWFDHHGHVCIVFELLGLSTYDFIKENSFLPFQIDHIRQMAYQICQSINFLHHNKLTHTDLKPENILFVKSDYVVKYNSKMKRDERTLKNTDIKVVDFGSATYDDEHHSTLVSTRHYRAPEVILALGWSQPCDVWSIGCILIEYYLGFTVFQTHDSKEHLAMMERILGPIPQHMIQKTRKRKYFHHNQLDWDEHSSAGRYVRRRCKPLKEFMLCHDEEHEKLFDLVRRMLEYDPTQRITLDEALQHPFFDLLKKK
Chain of 3',5'-cyclic-AMP phosphodiesterase 4B (Homo sapiens) (Q07343 whole entry, looked up): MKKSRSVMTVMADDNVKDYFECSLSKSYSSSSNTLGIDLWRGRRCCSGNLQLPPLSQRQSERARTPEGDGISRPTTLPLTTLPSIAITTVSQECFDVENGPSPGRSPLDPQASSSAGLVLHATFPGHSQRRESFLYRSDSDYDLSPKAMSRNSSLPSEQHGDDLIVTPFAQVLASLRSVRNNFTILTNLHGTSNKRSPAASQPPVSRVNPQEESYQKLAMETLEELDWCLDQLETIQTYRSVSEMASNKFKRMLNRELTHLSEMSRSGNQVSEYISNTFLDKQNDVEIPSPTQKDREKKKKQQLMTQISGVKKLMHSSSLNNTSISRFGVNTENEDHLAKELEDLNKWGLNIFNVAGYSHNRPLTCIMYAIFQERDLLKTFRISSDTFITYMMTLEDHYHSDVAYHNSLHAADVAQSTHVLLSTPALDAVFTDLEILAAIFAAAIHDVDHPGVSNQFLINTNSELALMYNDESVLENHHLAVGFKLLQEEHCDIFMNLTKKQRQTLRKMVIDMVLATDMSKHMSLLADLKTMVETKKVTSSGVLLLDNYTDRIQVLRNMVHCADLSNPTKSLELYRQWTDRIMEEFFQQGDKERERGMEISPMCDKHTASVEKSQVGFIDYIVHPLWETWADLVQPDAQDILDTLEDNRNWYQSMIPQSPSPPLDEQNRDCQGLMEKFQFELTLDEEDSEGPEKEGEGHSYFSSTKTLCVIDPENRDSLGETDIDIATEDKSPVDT
Chain of Cytochrome P450 1A2 (Homo sapiens) (P05177 whole entry, looked up): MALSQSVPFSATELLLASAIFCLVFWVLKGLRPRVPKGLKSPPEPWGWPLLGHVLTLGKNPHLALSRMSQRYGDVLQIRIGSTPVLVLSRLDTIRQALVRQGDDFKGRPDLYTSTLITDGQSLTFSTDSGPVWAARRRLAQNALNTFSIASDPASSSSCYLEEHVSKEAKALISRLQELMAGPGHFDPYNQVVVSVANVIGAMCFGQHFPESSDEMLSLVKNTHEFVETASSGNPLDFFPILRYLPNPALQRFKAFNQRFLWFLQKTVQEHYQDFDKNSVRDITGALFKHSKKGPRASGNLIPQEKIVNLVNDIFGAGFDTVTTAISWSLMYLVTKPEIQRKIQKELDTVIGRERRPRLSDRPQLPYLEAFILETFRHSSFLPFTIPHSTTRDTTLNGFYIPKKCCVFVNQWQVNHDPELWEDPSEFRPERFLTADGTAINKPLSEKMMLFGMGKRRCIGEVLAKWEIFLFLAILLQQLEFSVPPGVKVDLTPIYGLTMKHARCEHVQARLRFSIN
Chain of Glucocorticoid receptor (Homo sapiens) (P04150 whole entry, looked up, the tested form may be a part): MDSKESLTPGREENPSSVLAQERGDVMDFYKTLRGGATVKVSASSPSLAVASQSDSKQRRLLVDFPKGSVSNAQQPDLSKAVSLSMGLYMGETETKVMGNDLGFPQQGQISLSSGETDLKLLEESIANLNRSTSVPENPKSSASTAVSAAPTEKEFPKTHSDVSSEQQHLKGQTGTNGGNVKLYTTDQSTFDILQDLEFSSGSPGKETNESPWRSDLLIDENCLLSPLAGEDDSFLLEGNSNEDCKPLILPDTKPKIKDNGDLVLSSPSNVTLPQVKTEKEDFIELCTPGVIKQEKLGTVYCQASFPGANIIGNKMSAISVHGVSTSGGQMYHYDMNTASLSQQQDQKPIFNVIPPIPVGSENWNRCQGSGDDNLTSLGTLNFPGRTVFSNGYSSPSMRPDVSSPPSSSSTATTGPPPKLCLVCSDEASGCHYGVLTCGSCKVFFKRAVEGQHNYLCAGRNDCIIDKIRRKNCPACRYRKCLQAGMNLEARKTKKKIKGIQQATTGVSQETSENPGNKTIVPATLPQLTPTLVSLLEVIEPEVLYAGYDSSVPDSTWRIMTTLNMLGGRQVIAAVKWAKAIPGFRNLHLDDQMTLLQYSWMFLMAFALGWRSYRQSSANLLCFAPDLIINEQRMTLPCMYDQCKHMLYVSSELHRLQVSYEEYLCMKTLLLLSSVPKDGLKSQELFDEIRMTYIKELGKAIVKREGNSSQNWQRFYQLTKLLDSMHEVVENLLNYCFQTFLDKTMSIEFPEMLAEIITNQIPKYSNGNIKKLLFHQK
Chain of Cytochrome P450 3A4 (Homo sapiens) (P08684 whole entry, looked up): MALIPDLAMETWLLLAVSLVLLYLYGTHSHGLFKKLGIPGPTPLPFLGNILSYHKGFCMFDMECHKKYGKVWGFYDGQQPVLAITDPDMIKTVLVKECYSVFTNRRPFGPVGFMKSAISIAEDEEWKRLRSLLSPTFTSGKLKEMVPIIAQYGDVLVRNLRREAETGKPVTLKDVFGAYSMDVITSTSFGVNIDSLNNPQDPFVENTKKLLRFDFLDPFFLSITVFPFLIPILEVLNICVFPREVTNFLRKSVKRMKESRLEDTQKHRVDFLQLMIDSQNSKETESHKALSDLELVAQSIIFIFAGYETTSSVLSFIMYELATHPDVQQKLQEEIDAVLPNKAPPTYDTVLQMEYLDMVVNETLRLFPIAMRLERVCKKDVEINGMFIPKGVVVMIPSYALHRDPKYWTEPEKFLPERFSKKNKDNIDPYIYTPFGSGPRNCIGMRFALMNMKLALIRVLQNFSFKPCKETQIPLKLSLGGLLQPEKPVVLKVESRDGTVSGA
Chain of Ubiquitin carboxyl-terminal hydrolase 1 (Homo sapiens) (O94782 whole entry, looked up): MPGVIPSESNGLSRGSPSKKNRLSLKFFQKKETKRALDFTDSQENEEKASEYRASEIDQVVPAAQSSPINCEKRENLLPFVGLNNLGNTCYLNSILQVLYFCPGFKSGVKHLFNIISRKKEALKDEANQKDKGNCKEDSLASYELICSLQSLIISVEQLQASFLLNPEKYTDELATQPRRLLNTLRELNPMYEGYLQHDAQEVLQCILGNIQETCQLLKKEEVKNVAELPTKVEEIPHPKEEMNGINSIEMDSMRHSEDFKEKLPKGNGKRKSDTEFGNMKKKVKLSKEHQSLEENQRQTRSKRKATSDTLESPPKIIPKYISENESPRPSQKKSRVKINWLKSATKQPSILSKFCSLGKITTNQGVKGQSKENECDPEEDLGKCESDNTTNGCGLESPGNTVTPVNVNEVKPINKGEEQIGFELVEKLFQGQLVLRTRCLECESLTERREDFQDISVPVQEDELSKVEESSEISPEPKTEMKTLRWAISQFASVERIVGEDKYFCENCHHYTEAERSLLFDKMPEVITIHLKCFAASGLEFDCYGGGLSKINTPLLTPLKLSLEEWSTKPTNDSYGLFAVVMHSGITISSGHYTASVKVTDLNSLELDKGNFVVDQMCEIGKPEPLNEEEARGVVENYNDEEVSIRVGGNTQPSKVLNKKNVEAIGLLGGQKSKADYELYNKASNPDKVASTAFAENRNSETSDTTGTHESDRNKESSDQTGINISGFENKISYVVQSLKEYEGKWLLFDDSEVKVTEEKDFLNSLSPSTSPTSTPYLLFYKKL

COc1cccc(-c2ccc3ncnc(N4CCN(C)CC4)c3c2)c1
active: Potency [2] 3.98 µM | Potency [11] 3.55 µM | Potency [12] 3.98 µM | Potency [13] 2.24 µM | Potency [14] 35.5 µM | Potency [15] 39.8 µM
inactive: Potency [1] > 11.4 µM | activity change, negative = inhibition [3] 13% | activity, negative = inhibition [4] -6.09% | Potency [5] > 46 µM | Potency [6] > 46 µM | outcome [7] | Potency [8] | Potency [9] | activity change, negative = inhibition [10] -0.228%
8.77%: max response [10, 21]
10.1%: max response [10, 22]

COc1ccc(-c2nc3cnc(N4CCNCC4)nc3n(-c3ccc(OC)cc3)c2=O)cc1
15.1%: max response [10, 22]
15%: max response [10, 21]
active: Potency [16] 25.1 µM
inactive: Potency [5] > 9.22 µM | Potency [6] > 46 µM | outcome [7] | Potency [8] | activity change, negative = inhibition [10] 1.3% | Potency [11] | Potency [12] | Potency [13] | Potency [14] | Potency [15]

O=c1c(-c2ccc(F)cc2)nc2cnc(N3CCNCC3)nc2n1-c1ccccc1
inactive: Potency [1] > 11.4 µM | Potency [6] > 46 µM | Potency [8] | Potency [9] | activity change, negative = inhibition [10] 6.93% | Potency [11] | Potency [12] | Potency [13] | Potency [17] | Potency [14] | Potency [15] | max response [16] -15.9%
19.9%: max response [10, 21]
25.6%: max response [10, 22]
active: Potency [2] 10 µM

CN1CCN(c2nc(-c3cccc(C#N)c3)nc3ccccc23)CC1
inactive: Potency [1] > 11.4 µM | activity change, negative = inhibition [18] 9.54% | activity change, negative = inhibition [3] -2.42% | activity, negative = inhibition [4] 21.4% | Potency [5] > 46 µM | Potency [6] > 46 µM | outcome [7] | Potency [9] | outcome [19] | activity change, negative = inhibition [10] 8.44% | Potency [14]
7.86%: max response [10, 22]
active: Potency [2] 1.58 µM | Potency [15] 12.6 µM
3.27%: max response [10, 21]

Cc1nc2cnc(N3CCNCC3)nc2n(Cc2ccc(F)cc2)c1=O
active: Potency [2] 12.6 µM | Potency [15] 20 µM
inactive: Potency [1] > 11.4 µM | activity change, negative = inhibition [18] 7.46% | activity change, negative = inhibition [3] -14.9% | activity, negative = inhibition [4] 7.66% | Potency [5] > 9.22 µM | Potency [6] > 46 µM | outcome [7] | Potency [9] | activity change, negative = inhibition [10] 2.97% | Potency [14] | max response [16] 11.4%
14.9%: max response [10, 21]
19.5%: max response [10, 22]

O=c1c(-c2ccccc2)nc2cnc(N3CCNCC3)nc2n1-c1ccccc1
active: Potency [2] 7.94 µM | Potency [20] 3.16 µM
inactive: Potency [1] > 11.4 µM | Potency [5] > 9.22 µM | Potency [6] > 46 µM | outcome [7] | Potency [8] | Potency [9] | Potency [11] | Potency [12] | Potency [13] | Potency [17] | Potency [14] | Potency [15]
